Common to all, as to experiment: glycan array binding signal (z-score within array); higher = stronger binding
Common to all, as to settings: glycan notation: IUPAC condensed, linker removed

Experiment [1] deals with Neu5Ac(a2-3)Gal(b1-3)GlcNAc(b1-3)GalNAc. In outline:
(§1)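 Negative Z-scores can be read as non-binding. The Z-score is calculated within each array and then averaged across arrays of one protein sequence at different concentrations or buffers and across linkers. Arrays, 3228 in all, were curated from the Consortium for Functional Glycomics database and kept only where the protein sequence was available.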

The target in experiment [2] is Neu5Ac(a2-3)Gal(b1-4)GlcNAc(b1-3)Gal(b1-4)GlcNAc(b1-3)Gal(b1-4)GlcNAc. The procedure, abridged:
as §1

The target in experiment [3] is Neu5Ac(a2-3)Gal(b1-4)GlcNAc(b1-6)[Gal(b1-3)]GalNAc. The procedure, abridged: as §1
Experiment [4] deals with Neu5Ac(a2-3)Gal(b1-4)[Fuc(a1-3)]GlcNAc(b1-3)Gal. The procedure, abridged: as §1
Experiment [5] addresses Neu5Ac(a2-3)Gal(b1-4)[Fuc(a1-3)]GlcNAc(b1-3)Gal(b1-4)GlcNAc. In outline: as §1
Experiment [6] has as its target Neu5Ac(a2-3)Gal(b1-4)[Fuc(a1-3)]GlcNAc(b1-3)GalNAc. In outline:
as §1

Experiment [7] deals with Neu5Ac(a2-3)Gal6S(b1-4)[Fuc(a1-3)]GlcNAc. The procedure, abridged:
as §1

Experiment [8] concerns the target Neu5Ac(a2-6)Gal(b1-4)GlcNAc6S. In outline: as §1
For experiment [9], the target named is Neu5Ac(a2-8)Neu5Ac(a2-3)[GalNAc(b1-4)]Gal(b1-4)Glc. In outline:
as §1

Experiment [10] has as its target Neu5Ac(a2-8)Neu5Ac(a2-8)Neu5Ac(a2-3)[GalNAc(b1-4)]Gal(b1-4)Glc. In outline: as §1

Results on one molecule are retold here after the supplement of paper PMC8728848.

Only a selection was taken, and the strongest signals are over-represented in it overall.

B1: RetS (Pseudomonas aeruginosa), Q9HUV7 (protein)
chain: MVRLRIAIGLLVSFLLLLLGPMSPAVADDAGVSSVPLQTTATTPSANQNWRLLRDESAQLRIADVLQRKEQFRPLAKRSFIFPASPQAVWLQVQLPAQKVPSWLWIFAPRVQYLDYYLVQDGQLVRDQHTGESRPFQERPLPSRSYLFSLPVDGKPMTLYVRMTSNHPLMAWFDQIDEAGLVGLEKPAYAFGMLLGGMLLLLMYNLIRFAYSRSASSLWLAAVHAALAVCAAANLGLVAFWLPGLKFNQSLTADLGALGAAVSLLWFACSFFRGTAESRLNRLLQGEALLILAVGAIIAFTQQLWFSWLIYLLVILSSLSVPLIAAWHWYRGYQPARLIVAGMIVFNAGFMVFLPVLFGTKQLDPGWLVLGVFSFATLAGLVLSVSLTERQRLIQQLNLQQRTSEAAHTAELQTKAEFLAKISHEIRTPMNGVLGMTELLLGTPLSAKQRDYVQTIHSAGNELLTLINEILDISKLESGQIELDEVQFDLNALIEDCLDIFRVKAEQQRIELISFTQPQVPRVIGGDPTRLRQVVLSLLDNAFKQTEEGEILLVVALDDQGETPRLRIAVQDSGHPFDAKEREALLTAELHSGDFLSASKLGSHLGLIIARQLVRLMGGEFGIQSGSSQGTTLSLTLPLDPQQLENPTADLDGPLQGARLLVVDDNETCRKVLVQQCSGWGLNVSAVSSGKEALAQLRTKAHLREYFDVVLLDQDMPGMTGMQLAAKIKEDPNLNHDILLIMLTGISNAPSKIIARNAGIKRILAKPVAGYTLKATLADELAQRGVSGVTNYLQPAKEAQAPSLPSDFRILVAEDNSISTKVIRGMLNKLNLQPDTASNGQEALSAMKATQYDLVLMDCEMPVLDGFSATEQLRAWEAHEQRPHTPVVALTAHILSEHKERARLVGMDGHMAKPVELSQLRELIAYWVGERDRRRQGDALPS
For B1, the “glycan array binding signal (z-score)” value was -0.17 in experiment [1]; 0.517 in experiment [2]; -0.343 in [3]; -0.075 in experiment [4]; 1.76 in experiment [5]; 3.56 in experiment [6]. Also, the “glycan array binding signal (z-score)” value was -0.246 in experiment [7], 0.369 in experiment [8], 0.67 in experiment [9] and 0.181 in [10].
